Measurements: PubChem BioAssay
Several values for one entry are separate records, joined by “and”; a condition that tells them apart may be missing. Identical values can stand only once. Activity calls are given as the source filed them. Cut-off read from the data, not from the text of the source, unless noted: active = parasite load remaining mostly below about 12% (no sharp cut-off); inactive = mostly above about 10%.

assay: liver-stage malaria parasite growth inhibition, primary screen, cell-based, HepG2, luciferase luminescence, HepG2 viability (AID 624349);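 note: 100% = mean of DMSO negative control wells on the same plate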; conditions: P. berghei liver stage in HepG2, luciferase luminescence, concentration not given here; parasite load remaining: stronger effect = lower value; viability: measured here: HepG2 viability without parasites

Row | SMILES | parasite load remaining | viability
1 | CCn1cc(C(=O)O)c(=O)c2cnc(N3CCCC3)nc21 | 91.2% (inactive) and 141% (inactive) | 104% and 72%
2 | CCCCN(CCCC)CCCOC(=O)c1ccc(N)cc1 | 67.1% (inactive) and 96% (inactive) and 39.6% (inactive) | 98.6% and 79.9% and 102%
3 | Nc1nc(=S)c2[nH]cnc2[nH]1 | 146% (inactive) and 64.9% (inactive) | 48.2% and 41.8%
4 | CC(=O)OC/C=C(C)/C=C/C=C(C)/C=C/C1=C(C)CCCC1(C)C | 135% (inactive) and 40.4% (inactive) | 96.6% and 98.5%
5 | CCCCCN(C)CCC(O)(P(=O)(O)O)P(=O)(O)O | 28% (inactive) | 76.5%
6 | Oc1c(Cl)cc(Cl)cc1Sc1cc(Cl)cc(Cl)c1O | 21.9% (inactive) and 0.17% (inactive) | 65.4% and 70%
7 | CCC(=O)c1c(O)cc(O)cc1O | 100% (inactive) | 70.3%
8 | COc1ccc(CN(CCN(C)C)c2ncccn2)cc1 | 161% (inactive) and 52.7% (inactive) | 86.2% and 91.9%
9 | O=C(O)c1cc(=O)c2ccccc2o1 | 136% (inactive) | 95.8%
10 | O=C(OCC(O)CO)c1ccccc1Nc1ccnc2cc(Cl)ccc12 (stereo not given) | 9.85% (inactive) and 91.3% (inactive) and 74.6% (inactive) | 47.1% and 73.6% and 92%
11 | C[N+]12CCC(CC1)C(OC(=O)C(O)(c1ccccc1)c1ccccc1)C2 (stereo not given) | 89.9% (inactive) and 72% (inactive) and 63.2% (inactive) | 98.6% and 73% and 99.2%
12 | OC[C@H]1O[C@@H](O[C@@H]2[C@@H](CO)O[C@](O)(CO)[C@H]2O)[C@H](O)[C@@H](O)[C@H]1O | 106% (inactive) and 22.7% (inactive) | 76.4% and 96.6%
13 | O=C(Cn1ccnc1[N+](=O)[O-])NCCO | 107% (inactive) and 46.8% (inactive) | 103% and 102%
14 | CCOC(N)=O | 148% (inactive) and 51.2% (inactive) | 85% and 96.6%
15 | CCCCCCCCCCCCCCCCOP(=O)([O-])OCC[N+](C)(C)C | 146% (inactive) and 43% (inactive) | 78.6% and 106%
16 | O=c1[nH]c(=O)n([C@H]2C[C@H](O)[C@@H](CO)O2)cc1F | 13.4% (inactive) | 75%
17 | Cc1ccnc(NS(=O)(=O)c2ccc(N)cc2)n1 | 74% (inactive) and 287% (inactive) and 42.8% (inactive) | 92.3% and 68.7% and 98.8%

Row | SMILES | parasite load remaining | viability
18 | CC[C@]12CCCN3CCc4c(n(c5ccccc45)[C@@](O)(C(=O)OC)C1)[C@@H]32 | 27.1% (inactive) and 109% (inactive) | 48.5% and 87%
19 | CCCCc1nc(Cl)c(CO)n1Cc1ccc(-c2ccccc2-c2nn[nH]n2)cc1 | 128% (inactive) and 49.4% (inactive) | 84.8% and 98.4%
20 | CCOC(=O)n1ccn(C)c1=S | 106% (inactive) and 140% (inactive) and 85.8% (inactive) | 108% and 84.5% and 77.4%
21 | Cc1c(NC(=O)c2cccnc2)c(=O)n(-c2ccccc2)n1C | 43.9% (inactive) and 167% (inactive) and 109% (inactive) | 47% and 88.9% and 92.6%
22 | CCN(CC)Cc1cc(Nc2ccnc3cc(Cl)ccc23)ccc1O | 2.94% (inactive) and 43.6% (inactive) | 35.5% and 83.9%
23 | CC(C)(Oc1ccc(Cl)cc1)C(=O)O | 91.8% (inactive) and 94% (inactive) | 98.7% and 75.8%
24 | Cc1c(Nc2ncccc2C(=O)O)cccc1C(F)(F)F | 99.9% (inactive) and 46.5% (inactive) | 95.4% and 105%
25 | CC(=O)NCCCCCC(=O)O | 132% (inactive) | 98.6%
26 | O=C(O)c1cc(O)c(O)c(O)c1 | 50.3% (inactive) | 100%
27 | CCn1cc(C(=O)O)c(=O)c2cc(F)c(N3CCNCC3)nc21 | 165% (inactive) and 68.7% (inactive) and 19.5% (inactive) | –
28 | CCN(CC)CCOc1ccc(/C(=C(\Cl)c2ccccc2)c2ccccc2)cc1 | 16% (inactive) and 5.06% (inactive) | 73.6% and 90.4%
29 | S=P(N1CC1)(N1CC1)N1CC1 | 137% (inactive) and 49.2% (inactive) | 91% and 141%
30 | Nc1ncnc2c1ncn2[C@@H]1O[C@H](COP(=O)(O)O)[C@@H](O)[C@H]1O | 75.5% (inactive) and 87.1% (inactive) | 125% and 81%
31 | CCCCCCOc1ccccc1C(N)=O | 151% (inactive) | 88.6%
32 | Cc1cc(=O)[nH]c(=S)[nH]1 | 70.4% (inactive) | 92%
33 | N[C@@H](CCC(=O)N[C@@H](CS)C(=O)NCC(=O)O)C(=O)O | 31.4% (inactive) | 68.2%
34 | O=C(CCCCC(=O)Nc1c(I)cc(I)c(C(=O)O)c1I)Nc1c(I)cc(I)c(C(=O)O)c1I | 81.3% (inactive) | 93.2%

assay: stimulators of nuclear beta-catenin in C2C12, primary screen, imaging, WNT3A-conditioned medium, mouse C2C12, NPC library (AID 1117326; in the data active = nuclear beta-catenin stimulation mostly above about 4.2%, no sharp cut-off; inactive = mostly below about 10%; note: reference of the scale not given here); conditions: at 10 µM, stronger effect = higher value

Row | SMILES | nuclear beta-catenin stimulation
35 | CCn1cc(C(=O)O)c(=O)c2cnc(N3CCCC3)nc21 | -0.4% (inactive)
36 | NS(=O)(=O)c1cc2c(cc1Cl)NC(C(Cl)Cl)NS2(=O)=O (stereo not given) | -0.1% (inactive)
37 | CCCCN(CCCC)CCCOC(=O)c1ccc(N)cc1 | 0.5% (inactive)
38 | Nc1nc(=S)c2[nH]cnc2[nH]1 | 14.8% (inactive)
39 | CC(=O)OC/C=C(C)/C=C/C=C(C)/C=C/C1=C(C)CCCC1(C)C | 3.8% (inactive)
40 | CCCCCN(C)CCC(O)(P(=O)(O)O)P(=O)(O)O | -3% (inactive)
41 | Oc1c(Cl)cc(Cl)cc1Sc1cc(Cl)cc(Cl)c1O | 41.4% (active)
42 | CCC(=O)c1c(O)cc(O)cc1O | 1.8% (inactive)
43 | COc1ccc(CN(CCN(C)C)c2ncccn2)cc1 | 1.3% (inactive)
44 | O=C(O)c1cc(=O)c2ccccc2o1 | -0.2% (inactive)
45 | O=C(OCC(O)CO)c1ccccc1Nc1ccnc2cc(Cl)ccc12 (stereo not given) | 3.1% (inactive)
46 | C[N+]12CCC(CC1)C(OC(=O)C(O)(c1ccccc1)c1ccccc1)C2 (stereo not given) | 1.4% (inactive)
47 | OC[C@H]1O[C@@H](O[C@@H]2[C@@H](CO)O[C@](O)(CO)[C@H]2O)[C@H](O)[C@@H](O)[C@H]1O | 2.4% (inactive)
48 | O=C(Cn1ccnc1[N+](=O)[O-])NCCO | -1.8% (inactive)
49 | CCOC(N)=O | 2.6% (inactive)
50 | CCCCCCCCCCCCCCCCOP(=O)([O-])OCC[N+](C)(C)C | -0.6% (inactive)
51 | O=c1[nH]c(=O)n([C@H]2C[C@H](O)[C@@H](CO)O2)cc1F | 21% (inactive)
52 | Cc1ccnc(NS(=O)(=O)c2ccc(N)cc2)n1 | 3.8% (inactive)
53 | CC[C@]12CCCN3CCc4c(n(c5ccccc45)[C@@](O)(C(=O)OC)C1)[C@@H]32 | -2.1% (inactive)

Row | SMILES | nuclear beta-catenin stimulation
54 | CCCCc1nc(Cl)c(CO)n1Cc1ccc(-c2ccccc2-c2nn[nH]n2)cc1 | 2.6% (inactive)
55 | CCOC(=O)n1ccn(C)c1=S | 0.6% (inactive)
56 | Cc1c(NC(=O)c2cccnc2)c(=O)n(-c2ccccc2)n1C | -1.7% (inactive)
57 | Cc1cc(-c2ccccc2)nnc1NCCN1CCOCC1 | 1.4% (inactive)
58 | Cc1nc2n(c(=O)c1CCN1CCC(c3noc4cc(F)ccc34)CC1)CCC[C@H]2O | 0% (inactive)
59 | CCN(CC)Cc1cc(Nc2ccnc3cc(Cl)ccc23)ccc1O | 0.5% (inactive)
60 | CC(C)(Oc1ccc(Cl)cc1)C(=O)O | 1.8% (inactive)
61 | Cc1c(Nc2ncccc2C(=O)O)cccc1C(F)(F)F | 4.9% (inactive)
62 | CC(=O)NCCCCCC(=O)O | 0.2% (inactive)
63 | O=C(O)c1cc(O)c(O)c(O)c1 | 1% (inactive)
64 | CCn1cc(C(=O)O)c(=O)c2cc(F)c(N3CCNCC3)nc21 | -0.6% (inactive)
65 | CCN(CC)CCOc1ccc(/C(=C(\Cl)c2ccccc2)c2ccccc2)cc1 | 40.9% (active)
66 | S=P(N1CC1)(N1CC1)N1CC1 | -0.7% (inactive)
67 | Nc1ncnc2c1ncn2[C@@H]1O[C@H](COP(=O)(O)O)[C@@H](O)[C@H]1O | 2.4% (inactive)
68 | CCCCCCOc1ccccc1C(N)=O | 2.2% (inactive)
69 | Cc1cc(=O)[nH]c(=S)[nH]1 | -1.2% (inactive)
70 | N[C@@H](CCC(=O)N[C@@H](CS)C(=O)NCC(=O)O)C(=O)O | -1% (inactive)
71 | CC1(C)O[C@H]2CC(=O)OC[C@]23[C@H]2CC[C@@]4(C)[C@H](c5ccoc5)OC(=O)[C@H]5O[C@]54[C@]2(C)C(=O)C[C@@H]13 | -0.3% (inactive)
72 | O=C(CCCCC(=O)Nc1c(I)cc(I)c(C(=O)O)c1I)Nc1c(I)cc(I)c(C(=O)O)c1I | 1.1% (inactive)
